# Mcl-1 Bim block = inhibitors of Bim-Mcl-1 interaction, human; AID 1009; Q07820; Bead-based flow cytometry, Bim peptide-Mcl-1 binding; 0.1% of 190,000 active; inhibition, % at 10 µM; in the data active = inhibition above about 40%;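 also: 0% = no compound tracer wells and 100% = peptide blocker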
# Target sequence (Q07820 whole entry, looked up): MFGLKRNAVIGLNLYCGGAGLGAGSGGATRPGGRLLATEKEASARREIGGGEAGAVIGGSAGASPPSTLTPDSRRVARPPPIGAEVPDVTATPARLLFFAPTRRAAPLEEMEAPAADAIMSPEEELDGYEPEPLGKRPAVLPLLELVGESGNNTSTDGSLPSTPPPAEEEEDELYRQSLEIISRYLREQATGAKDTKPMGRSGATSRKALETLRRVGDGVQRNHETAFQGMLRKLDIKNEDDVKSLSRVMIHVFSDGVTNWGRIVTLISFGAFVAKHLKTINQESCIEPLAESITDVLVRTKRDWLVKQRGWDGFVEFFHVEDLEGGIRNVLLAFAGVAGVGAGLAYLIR
# MCL1 BIM primary = MCL1-BIM-BH3 interaction inhibition (human); Q07820; GST-MCL1 / FITC-Bim-BH3 fluorescence polarization; inhibition, % at 10.9 µM; 0.68% of 320,000 active; AID 2057;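 active = inhibition above the mean inhibition of all tested compounds plus 3 SD, set per campaign, cut at about 40% in these data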;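 also: 0% = DMSO wells and 100% = unlabeled Bim-BH3 peptide control; higher means more loss of mP so more displacement of Bim peptide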
# Mcl1-Noxa inh = Mcl-1/Noxa interaction inhibition; Q07820; TR-FRET Mcl-1/Noxa peptide binding, 2 h; inhibition, % at 21.7 µM; 1.5% of 220,000 active; AID 1022;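 active = compounds that cut the protein-peptide binding signal by more than 50% relative to plate controls in a single-dose test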;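 also: His-tagged Mcl-1 with rhodamine Noxa BH3 peptide and terbium anti-His antibody; 0% = Mcl-1 plus Noxa peptide wells and 100% = peptide-only wells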
# 14-3-3 Bad PPI = disrupts binding of bovine 14-3-3 zeta to phospho-Bad peptide | TR-FRET 14-3-3zeta/Dy647-pBad peptide displacement, 1 h | inhibition, % at 21.7 µM | 0.71% of 220,000 active;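 active = inhibition above about 70%, limit read from the data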;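 also: 0% = full 14-3-3 plus peptide FRET controls and 100% = background without 14-3-3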
# Target sequence (P63103 whole entry, looked up): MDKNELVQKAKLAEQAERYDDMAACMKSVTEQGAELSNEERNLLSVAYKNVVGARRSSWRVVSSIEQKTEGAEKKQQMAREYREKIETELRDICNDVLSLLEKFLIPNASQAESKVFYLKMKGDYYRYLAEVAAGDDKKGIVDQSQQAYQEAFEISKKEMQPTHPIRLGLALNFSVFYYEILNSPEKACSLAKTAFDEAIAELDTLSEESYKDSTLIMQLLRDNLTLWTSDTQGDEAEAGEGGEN
# Mcl1 Bid PPI = Mcl-1/Bid interaction inhibition | Q07820 | TR-FRET Mcl-1/Bid-Dy647 peptide binding, 1536-well | inhibition, % at 21.7 µM | 0.97% of 220,000 active;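 active = compounds that cut the binding signal by more than half at the single screening dose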;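 also: His-tagged Mcl-1 with europium anti-His antibody binding Bid BH3 peptide; 0% = Mcl-1 plus peptide wells and 100% = peptide-only wells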
# Numbers without * were called inactive; x = not tested or not shown; [ ] = another dose, or the depositor's remark. The list is not random: actives were taken first. Their share in the collection is about 2.5%.
SMILES,Mcl-1 Bim block,MCL1 BIM primary,Mcl1-Noxa inh,14-3-3 Bad PPI,Mcl1 Bid PPI
COc1ccc(NC(=O)c2sc(SCc3ccccc3)nc2N)cc1,-5.0,10.2,5.8,-7.6,-15.7
Cn1c2ccccc2c(=O)c2c(=O)n(Cc3ccco3)c(-c3ccc(C(C)(C)C)cc3)nc21,x,1.8,-92.0,41.3,52.0*
O=C(/C=C1\C(=O)Nc2ccccc21)/C=C1\C(=O)Nc2ccccc21,x,x,102.2*,93.3*,91.5*
O=C(Nc1nc(-c2ccco2)c(-c2ccco2)s1)C1CC(=O)N(c2ccc3c(c2)OCCO3)C1 (configuration not stated),5.0,11.5,74.6*,-11.3,18.5
CCOC(=O)c1cc(C)[nH]c(=S)c1C#N,-4.0,8.3,71.7*,6.0,-46.6
CN(C)c1ccc(C(=O)Nc2nc3c(s2)CCCC3)cc1,0.0,2.5,26.2,-2.9,-8.6
Cc1csc(NC(=O)C2CCN(S(=O)(=O)c3cccs3)CC2)n1,1.0,-3.0,-9.2,-3.0,84.4*
O=S(=O)(c1ccccc1F)N1CCC(c2nc3ccccc3[nH]2)CC1,x,3.4,x,x,x
CCCc1nc2ccccc2c(NC(=O)CN(CC)CC)c1CC,-5.0,-1.6,26.1,79.9*,61.7*
O=C(c1cc(=O)c2ccccc2o1)N1CCN(c2ccccc2F)CC1,41.0*,-4.5,10.3,2.0,-12.5
COc1ccc(CCNc2ccncn2)cc1,0.0,9.8,4.6,72.4*,0.0
CC(C)Cn1c(N)c(C(=O)COC(=O)c2cnccn2)c(=O)n(C)c1=O,x,-0.7,x,x,x
Cc1ccccc1[C@@]1(C)ON(c2ccccc2C(F)(F)F)C1=O,x,-4.2,x,x,x
CC(C)(C)NC(=O)CN(Cc1cccs1)C(=O)CCN1CCc2ccccc21,-3.0,4.0,27.0,-7.0,-10.2
CC1(C)OC(=O)C(=CNc2ccccc2F)C(=O)O1,0.0,21.3,5.7,-3.3,-19.9
COc1ccc(N)c2c1OCCC2=O,-2.0,10.8,57.1*,-4.7,-63.9
Cc1nn2c(Nc3ccccc3)c3c(nc2c1-c1ccccc1)CCC3,-2.0,5.7,14.3,81.5*,-31.6
CCc1ccc(OCc2nnc(SCCN3CCOCC3)n2C)cc1,12.0,-1.5,20.6,85.0*,16.3
O=C(NCCN1CCN(c2ccccc2)CC1)c1ccc2c(c1)[nH]c(=S)n1c3ccccc3nc21,-2.0,-5.0,51.2*,19.2,9.3
CCCC(=O)C1=C(O)C(C(=O)OC)C(C)(C)CC1=Nc1ccc(N)cc1 (configuration not stated),0.0,-0.2,26.9,6.7,-29.5
COc1ccc2nc(N3C(=O)/C(=C/c4ccc(Cl)cc4)NC3=S)sc2c1,-2.0,x,87.3*,72.3*[fluorescence artefact?],88.5*
COc1c(F)c(F)c(C(=O)Nc2ccc(-c3nc4ccccc4[nH]3)cc2)c(F)c1F,1.0,0.1,-18.1,-9.9,-31.9
O=C(N/N=C/c1ccc(OCc2ccccc2)cc1)c1ccco1,x,-2.3,9.9,-2.0,-41.6
CCc1nc(-c2ccccc2)c2ccccn12,0.0,-1.5,62.3*,16.6,8.5
Cc1ccc(-n2nnnc2SCC#N)cc1,-1.0,1.2,8.4,71.4*,-13.0
SMILES,Mcl-1 Bim block,MCL1 BIM primary,Mcl1-Noxa inh,14-3-3 Bad PPI,Mcl1 Bid PPI
CCCC(=O)Nc1ccc(Cl)c(-c2nc3ncccc3o2)c1,x,2.8,x,x,x
Oc1ccc(C2=NNC(=NCc3ccc4c(c3)OCO4)SC2)c(O)c1,-4.0,8.9,39.4,-7.8,-25.4
NC1=NC(=Nc2cccc(S(N)(=O)=O)c2)c2ccccc21,x,5.4,6.6,1.7,-10.9
O=C(/C=C/c1cccc([N+](=O)[O-])c1)Nc1ccc(NC(=O)c2cccs2)cc1,1.0,6.1,58.5*,50.6,80.9*
Cc1ccc(C(=O)N2CCn3c(C)ccc3C2C)cc1 (configuration not stated),-2.0,42.4*,-6.5,-23.0,-24.6
CCOC(=O)C1(CCC(C)C)CC(CSc2nc3ccccc3[nH]2)OC1=O (configuration not stated),0.0,-1.1,17.5,57.2,38.9
C=CCn1c(SCC(=O)O)nnc1-c1cccc(Cl)c1,2.0,-13.7,70.3*,26.9,-42.3
O=C(CSc1nc(Cc2ccccc2)nc2ccccc12)Nc1ccc2c(c1)OCCO2,-2.0,4.8,0.3,15.7,58.5*
Cc1c2c(=O)n(-c3nc4ccccc4s3)nc-2cc(O)n1Cc1ccccc1,x,x,73.4*,-8.3,-98.7
O=C(COC(=O)c1ccc2c(c1Cl)C(=O)c1ccccc1C2=O)NC1CC1,-2.0,13.4,33.0,-3.9,-10.9
Brc1cccc(OCCOCCn2ccnc2)c1,0.0,-1.9,14.6,69.0,71.6*
O=C(O)c1ccc2c3c(cccc13)C(=O)N(c1ccccc1)C2=O,3.0,36.9,-1.7,26.0,-60.8
Cc1ccccc1-c1nnc(SCC(=O)NC2CCCC2)o1,x,4.7,x,x,x
COC(=O)c1c(C(=O)NCc2ccccc2)ncn1CC(O)COc1ccccc1 (configuration not stated),0.0,4.7,-18.2,2.0,-36.2
CC(C)CC(=O)N1CCN(Cc2cccc(F)c2)CC1,-2.0,1.2,10.2,78.7*,28.3
CCOC(=O)C1CCN(C(=O)/C(=C/c2ccccc2)NC(=O)c2ccccc2)CC1,x,12.3,x,x,x
O=C(Cn1ncn2c(cc3ccccc32)c1=O)NCc1ccco1,-5.0,8.3,68.9*,1.2,-12.6
O=C(O)C1CCN(c2ccc(S(=O)(=O)N3CCOCC3)cc2[N+](=O)[O-])CC1,1.0,4.8,21.4,88.6*,-18.9
Cc1ccccc1-c1cn(-c2ccccc2)c(=S)[nH]1,x,-4.9,x,x,x
O=C(Nc1ccc(Oc2ccc3c(c2)C(=O)N(c2ccc(O)cc2)C3=O)cc1)c1cccs1,-2.0,-2.4,-61.9,62.6,65.8*
CS(=O)(=O)C1=NSC2=NC(=O)/C(=C\c3cccn3-c3ccc(Cl)cc3)C(=N)N21,14.0,17.2,91.6*,0.9,-13.7
CN(C(=O)c1ccc(Cl)cc1)C1=CCCCC1CCC#N (configuration not stated),0.0,1.9,2.0,-3.4,64.5*
Cc1[nH]n(-c2ncc(-c3ccccc3)s2)c(=O)c1C(c1ccc(Br)cc1)C(C#N)C#N (configuration not stated),-6.0,4.4,77.9*,-24.8,28.4
CC(=O)SC(C[N+](=O)[O-])c1cn(C(C)=O)c2ccccc12 (configuration not stated),-6.0,15.7,59.2*,-12.5,15.1
O=C(NC(=S)Nc1ccc2oc(-c3cccnc3)nc2c1)c1cccc(Cl)c1,2.0,12.3,8.4,81.0*,34.9
Cc1ccccc1C1C2=C(Nc3[nH]n(-c4ccccc4)c(=O)c31)c1ccccc1C2=O (configuration not stated),4.0,16.4,19.1,-9.1,-35.0
Cc1cc(-c2nn(-c3ccccc3)cc2/C=C2\SC(N)=NC2=O)ccc1OC(C)C,94.0*,-5.5,-2.7,-5.4,0.0
COc1cccc(-c2cc(=O)c3cc(NC(=O)c4ccccc4)ccc3[nH]2)c1,-4.0,4.8,-2.1,-14.7,16.9
O=C(COc1ncnc2sccc12)Nc1ccc2c(c1)OCCO2,-2.0,-9.8,11.7,-6.6,-54.0
